The text below walks through data of PubChem BioAssay.

A short description of the test: reducers of endogenous Her2 protein level, primary screen, SKBR3 breast tumor cells, AlphaScreen, ATP viability (AID 461).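 Note: percent of carrier control wells set as 100% viability.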 As to conditions: 18-24 h, measured here: SKBR3 viability, ATP luminescence, at 10 µM.
As for `CCOC(=O)C1CCN(C(=O)CN(c2ccc(Cl)c(C(F)(F)F)c2)S(C)(=O)=O)CC1`, the viability came out at 112%. The figure for `CCOc1ccccc1C(=O)Nc1cc(=O)n(C)c(=O)n1C` is 89.5%; for `Cc1ccc(-c2cc3nc4c(c(=O)n3[nH]2)CCCC4)cc1` it is 105%.

`CCOC(=O)C(C)Sc1nnc(Cc2cc(=O)[nH]c(=O)[nH]2)n1-c1ccc(Cl)cc1` (stereo not drawn): the viability turned out to be 92.5%. Consider `c1nc(NCC2CCCO2)c2[nH]cnc2n1` (stereo not drawn), for which the viability came out at 83.5%.

With `O=C(Nc1ccc(Cl)cn1)c1cccnc1`, the viability came out at 104%. Under `O=C1c2ccccc2C(=O)N1C/C=C/CN1C(=O)c2ccccc2C1=O` stands 85%; under `O=c1oc2c3c4c(cc2cc1-c1nc2ccccc2[nH]1)CCCN4CCC3`, 79.5%. The figure for `CCCCC(=O)NCCc1cc2c(C)ccc(C)c2[nH]c1=O` is 101%; for `O=C(NCc1ccc(F)cc1)c1cc2ccccn2n1` it is 84%; for `COc1cccc(C2C3=C(N=C4SCC(=O)N42)c2ccccc2CC3)c1OC` (stereo not drawn) it is 103%. For `CCOC(=O)N1CCC(c2cc(=O)n3[nH]c(C)c(-c4ccc(F)cc4)c3n2)CC1`, the viability turned out to be 67%.

For the compound `C=CCn1c(=O)n(CCOC)c(=O)c2sc3ccccc3c21`, the viability worked out at 85%.

Turning to `Cc1ccc2cc(CCNC(=O)C(C)C)c(=O)[nH]c2c1C`, the viability was found to be 87.5%. The figure for `COc1ccc(S(=O)(=O)N2CCCC2C(=O)Nc2ccc(O)cc2)cc1` (stereo not drawn) is 93.5%.

Turning to `Cc1cccc(-n2ncc3c(NCc4cccnc4)ncnc32)c1`, the viability was found to be 95.5%. The figure for `COc1cccc(NC(=O)C2CCCN(S(=O)(=O)c3cccc4cccnc34)C2)c1` (stereo not drawn) is 106%; for `CCc1nnc(NC(=O)COC(=O)CN2C(=O)c3ccccc3C2=O)s1` it is 104%.
